From PubChem BioAssay
uPA surface inh: inhibitors of cell surface uPA generation; cell surface uPA generation assay, qHTS; Potency, µM (highest dose often 38.3 µM), actives largely listed as inhibitors; hit rate 0.31% among 330,000; AID 540303; active = well fitted inhibition curve with a large enough effect; inconclusive = small, poorly fitted or top-dose-only effect; inactive = no such curve, though single readings can be large or run the other way; tested in mouse RAW 264.7 cells; note: nearly all actives have a fitted effect of over 55% in size
IL-1B inflam inh: blocks inflammasome-driven IL-1 beta release | THP-1 LPS/ATP IL-1B secretion, AlphaLISA, 16 h; hits give low values | activity change, % at 57.5 µM | hit rate 4.7% among 360,000 | AID 743279; in the data active = activity change below about -50%; inconclusive = mostly about -30% to -49%
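Secreted IL-1B measured by AlphaLISA bead assay after 16 h compound exposure of THP-1 cells; compounds (final up to 57.5 uM) added 1 h before LPS (250 ng/mL) and ATP (1.25 mM) stimulation; lower signal means less secretion.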
DT40 TDP1 CPT: growth inhibition of DT40 Tdp1-/-;hTDP1 cells with camptothecin (screen for TDP1 inhibitors). chicken DT40 Tdp1-/-;hTDP1 cells + 20 nM CPT, ATP luminescence, 48 h. Potency, µM (top dose mostly 46.2 µM), usual class: inhibitors. hit rate 12% among 420,000. AID 686979; note: nearly all actives have a fitted effect of over 55% in size
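Chicken DT40 Tdp1-/- cells complemented with human TDP1, 400 cells/well, exposed to compounds plus 20 nM camptothecin for at least 48 h at 37 C; viability read as ATP content by CellTiter-Glo luminescence.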
TDP1 cell noCPT: qHTS for Inhibitors of human tyrosyl-DNA phosphodiesterase 1 (TDP1): qHTS in cells in absence of CPT; DT40 Tdp1-/- hTDP1 cells, no CPT, ATP luminescence, 48 h; Potency, µM (titrated, usually from 46.2 µM), most hits filed as inhibitors; hit rate 15% among 420,000; AID 686978, 2013; note: nearly all actives have a fitted effect of over 55% in size
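Seeded 400 DT40-hTDP1 cells/well (vehicle DMSO, no 20 nM CPT); pinned compounds; ≥48 hr at 37 °C; CellTiter-Glo luminescence as viability measure.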
HT1080NT lethal: kills 2HG-producing HT-1080-NT fibrosarcoma cells | Potency, µM (highest dose often 46.1 µM), actives largely listed as cytotoxic | hit rate 1.6% among 360,000 | HT-1080-NT fibrosarcoma viability, CellTiter-Glo ATP luminescence, 48 h;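 note: NT is the 2HG producing partner of a matched IDH1 knockdown line; nearly all actives have a fitted effect of over 55% in size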
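HT-1080-NT; 750 cells/well; 5% FBS RPMI; 48 h compound, 37 degrees C; CellTiter-Glo luminescence; curve fitting and curve-class assignment.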
HT1080 IDH1KD tx: toxicity to HT-1080 IDH1 knockdown cells (counter line); HT-1080 IDH1 knockdown viability, ATP luminescence, 48 h; Potency, µM (doses to about 46.1 µM), hits mostly cytotoxic; hit rate 2% among 360,000; AID 686971
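In this qHTS, HT-1080 cells depleted of IDH1 are exposed for 48 h at 37 °C to compound titrations. Toxicity is scored from CellTiter-Glo luminescence, with DMSO as full viability and medium alone as none.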
Numbers stand for hits; - = inactive; ? = inconclusive; . = no result given; [ ] = another dose, or the depositor's remark. An excerpt weighted towards active compounds, which were near 19% of everything screened. Unless noted, calls come from the whole dose curve; as a rule, active = well fitted curve in the direction sought with a large enough effect; inconclusive = small, poorly fitted or top-dose-only effect, or another doubt; inactive = no such curve, though single readings can be large; an effect the other way counts as inactive or inconclusive.

SMILES | uPA surface inh | IL-1B inflam inh | DT40 TDP1 CPT | TDP1 cell noCPT | HT1080NT lethal | HT1080 IDH1KD tx
Cc1ccc(NCc2cccc(B(O)O)c2)cc1 | - | -95 | - | - | - | -
CCC(Cc1ccccc1)NS(=O)(=O)c1c(C)nc2sccn2c1=O (configuration not stated) | - | - | - | - | - | -
O=C(/C=C/Nc1ccc(Oc2ccccc2)cc1)c1ccco1 | - | - | ? | ? | - | ?
O=C(O)Cc1sc(Nc2cccc3ccccc23)nc1-c1ccc(Cl)cc1 | - | - | - | - | 12µM | -
O=C(CCC(=O)OCC(=O)c1ccc(-c2ccccc2)cc1)Nc1cccc2cccnc12 | - | - | - | - | - | -
COc1cc(Cl)c(NS(=O)(=O)c2ccc(-c3ccc(=O)[nH]n3)o2)c(OC)c1 | - | - | - | - | - | -
CC(=O)c1ccc(N2CCN(C(=O)C3CCN(S(=O)(=O)c4c(C)noc4/C=C/c4ccccc4F)CC3)CC2)cc1 | . | . | ? | 10µM | . | .
Cc1cccc(NC(=O)CN2C(=O)N/C(=C/c3cc(C)n(-c4cccnc4)c3C)C2=O)c1 | - | - | - | ? | - | -
OC[C@@H]1CN(Cc2ccccc2)C[C@H](n2cnc3c(NC4CCCC4)ncnc32)O1 | . | - | ? | ? | - | -
Cc1cc(Cl)ccc1NC(=O)Cn1nnc2sc(-c3ccccc3)cc2c1=O | . | . | - | ? | . | .
COc1ccc(CN2CCCCC2C(=O)Nc2ccc(OC)c(OC)c2)cc1OC (configuration not stated) | - | - | - | - | - | -
O=S1(=O)N[C@@H](CC2=CCCCC2)C2CCCCC2O1 (some centres not stated) | - | - | - | - | - | -
COc1ccccc1NC(=O)CCc1nnc2ccc(N3CCC4(CC3)OCCO4)nn12 | - | - | - | - | - | -
COc1ccc(C(=O)Nc2cccc(-c3ccc4nncn4n3)c2)cc1 | - | - | 15µM | 15µM | - | ?
Cc1ccccc1C(=O)Nc1cc(S(=O)(=O)N2CCCCC2)ccc1N1CCN(C)CC1 | - | - | - | - | ? | -
COc1cc(CNCCc2ccccc2)cc(Cl)c1OCc1ccccc1 | - | -104 | ? | ? | 13µM | ?
COc1ccccc1C(=O)NCCC(=O)NCC1COc2ccccc2O1 (configuration not stated) | - | - | - | ? | - | -
Cc1ccc2occ(CC(=O)Nc3ccc(Cl)c(C(F)(F)F)c3)c2c1 | . | . | 21µM | 16µM | . | .
O=C(COc1ccc(Cl)cc1Cl)N(c1ccccn1)C1CCCCC1 | - | - | 26µM | ? | - | -
O=C(NCc1nnnn1-c1ccc(F)cc1)c1ccc([N+](=O)[O-])o1 | - | -97 | ? | ? | ? | 12µM
CC(C)(C)OC(=O)N1CCC(C(=O)Nc2cccc(C(=O)NCc3ccccc3)c2)CC1 | ? | - | 23µM | 21µM | - | -
O=C(NCCc1ccccc1)c1ccc2c(c1)N(Cc1ccccc1)C(=O)c1ccccc1S2=O (configuration not stated) | . | . | 29µM | ? | . | .
COc1ccc(-c2nnn3c2nc(NCCc2ccc(OC)c(OC)c2)c2ccccc23)cc1 | . | . | 8.2µM | 9.2µM | . | .
CC(=O)Nc1ccc(Oc2cnc3ccccc3n2)cc1 | - | - | ? | ? | 2.3µM | 2.6µM
O=C(COC(=O)c1nc(Cl)ccc1Cl)NC(=O)c1ccccc1 | - | - | - | - | - | -
SMILES | uPA surface inh | IL-1B inflam inh | DT40 TDP1 CPT | TDP1 cell noCPT | HT1080NT lethal | HT1080 IDH1KD tx
CCCCc1c(O)c2cccc3c2n(c1=O)CCC3 | - | - | - | - | - | -
CC(C)(C)NC(=O)CSC(=Nc1ccc(F)cc1)NC#N | - | -96.9 | - | ? | - | -
CSc1nc(N(C)NC(=O)c2ccc(Cl)cc2)c2ccccc2n1 | - | - | 0.26µM | 0.33µM | 0.73µM | ?
O=C(CN1C(=O)CCc2cc(S(=O)(=O)N3CCOCC3)ccc21)NCc1ccc(F)cc1 | . | . | - | - | . | .
Cc1cccc(OCC(=O)Nc2ccc3c(c2)nc(CN2CCCCC2)n3C)c1 | - | - | ? | ? | - | -
CCOC(=O)C1(C)CCCN1C(=O)c1ccc(OC)c(F)c1 (configuration not stated) | . | - | - | - | - | -
Cc1ccc(S(=O)(=O)NC(C)CCc2ccccc2)cc1C(N)=O (configuration not stated) | - | - | ? | 18.4µM | - | -
O=C1CN(C(=O)COc2ccc(Cl)cc2Cl)C(c2ccccc2)c2cc(F)ccc2N1 (configuration not stated) | . | . | 16µM | ? | . | .
COc1ccc(OC)c(-c2cc(C(=O)Nc3c(C)nn(Cc4ccccc4C)c3C)no2)c1 | . | ? | 10µM | 10µM | - | -
CC1(Cc2ccc(Cl)cc2)C(=O)Nc2c(Cl)ccc(Cl)c21 (configuration not stated) | . | - | 26µM | ? | ? | ?
COc1ccc(NC(=O)c2cccc(N3CCCS3(=O)=O)c2)c(OC)c1 | . | . | - | - | . | .
COC(=O)[C@@H]1Cc2c([nH]c3ccccc23)C(C)(C)N1C(=O)CCl | - | -98 | 18µM | 23µM | ? | 18µM
O=C(NCc1cccc(C(F)(F)F)c1)N1CCN(C(=O)c2ccccc2)CC1 | - | - | - | - | - | -
COc1ccc(C)cc1S(=O)(=O)N1CCCC(C(=O)N2CCOCC2)C1 (configuration not stated) | - | - | - | - | - | -
CCC(C)N=C1Sc2nc3ccc(C)cc3cc2CN1CCOC (configuration not stated) | - | -82.8 | ? | ? | - | -
Cc1c(C(=O)N2CCC(C(=O)Nc3ccc(F)c(Cl)c3)CC2)sc2nc[nH]c(=O)c12 | . | . | - | - | . | .
CSc1cccc(NC(=S)N(CCC(C)C)C(C)c2ccncc2)c1 (configuration not stated) | - | - | ? | - | - | -
Nc1[nH]c(C(=O)c2ccccc2)c(-c2cccc3ccccc23)c1C(=O)NCc1ccccc1 | . | - | ? | 23.1µM | - | -
CCOC(=O)C1=C(NC(=S)NC(=O)c2ccccc2)c2ccccc2CC1(C)CC (configuration not stated) | - | -56 | - | ? | - | ?
Oc1cccc(Nc2c3ccccc3nc3ccccc23)c1 | ? | - | 1.16µM | 1.84µM | ? | ?
CCn1cc(C(=O)NCCCN(C)c2ccccc2)c(=O)c2cc(S(=O)(=O)N(C)C)ccc21 | - | - | 16.4µM | ? | - | -
CC(C)(C)CC(C)(C)N=C1Nc2cc(Cl)c(Cl)cc2NC12C[C@H]1CCC(=O)N3CC[C@@H](C2)[C@@H]13 (some centres not stated) | - | -64.2 | ? | ? | - | -
